Screening data as filed in PubChem.
A selection: hits, their analogues and other compounds. The true share with any hit is near 2.8%.
HepG2 viability – kills HepG2 cells in TGF-b inhibitor counter-screen; 410,000 compounds, 0.76% hits; HepG2 CAGA-GFP viability, ATP luminescence, 18 h; AID 588856; Potency, µM (titrated, usually from 46.1 µM), for inactives: at the highest dose activity change, negative = cytotoxicity, hits mostly cytotoxic; note: potency is the fitted concentration of half-maximal effect
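HepG2 CAGA-GFP cells (1000/well, DMEM with 1% FBS) received compound, then TGF-beta at 500 pg/mL final, and were incubated 18 hours at 37 degrees C. Viability was read by CellTiter-Glo luminescence. Media-only wells were set as complete cell-killing and DMSO as no toxicity.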
TGFb SMAD3 inh – TGF-b pathway inhibition; 410,000 compounds, 1.2% hits; HepG2 CAGA-GFP TGF-b/SMAD3 reporter, GFP fluorescence, 18 h; TGF-beta stimulated, 500 pg/mL final; Potency, µM (top dose mostly 46.1 µM), for inactives: at the top dose activity, negative = inhibition, actives largely listed as inhibitors; note: potency is the fitted concentration of half-maximal effect; % is set by controls: 0 for no effect and ±100 for the full control effect; nearly all actives have a fitted effect of over 65% in size
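Inhibition was scored as loss of TGF-beta-induced (500 pg/mL final, 18 hours, 37 degrees C) GFP in HEPG2 cells carrying a CAGA-GFP reporter, in DMEM with 1% FBS. Well GFP was summed per cell; Activity was normalised to unstimulated and stimulated DMSO wells, then concentration-response fitting.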
CtBP-E1A blk – inhibitors of CtBP/E1A interaction | AID 651724 | activity change, % (concentration not given with the values) | AlphaScreen GST-E1A/His-CtBP binding, 1536-well; hits give low values | 340,000 compounds, 0.49% hits; in the data active = activity change below about -65%; inconclusive = mostly about -30% to -63%; note: % is set by controls: 0 for no effect and ±100 for the full control effect
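GST-E1A and His-tagged CtBP (125 nM each as 5X stock) were preincubated with pin-transferred compound for 2 h at 37 °C in the dark, then glutathione donor and nickel acceptor beads were added for 1 h before AlphaScreen reading.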
Six1-Eya2 inh – inhibitors of human Six1/Eya2 interaction | AlphaScreen GST-Six1/His-Eya2 binding, biochemical; hits give low values | activity change, % (concentration not given with the values) | 360,000 compounds, 0.56% hits | AID 651725; in the data active = activity change below about -65%; inconclusive = mostly about -30% to -63%; note: % is set by controls: 0 for no effect and ±100 for the full control effect
Target sequence (O00167 whole entry, looked up): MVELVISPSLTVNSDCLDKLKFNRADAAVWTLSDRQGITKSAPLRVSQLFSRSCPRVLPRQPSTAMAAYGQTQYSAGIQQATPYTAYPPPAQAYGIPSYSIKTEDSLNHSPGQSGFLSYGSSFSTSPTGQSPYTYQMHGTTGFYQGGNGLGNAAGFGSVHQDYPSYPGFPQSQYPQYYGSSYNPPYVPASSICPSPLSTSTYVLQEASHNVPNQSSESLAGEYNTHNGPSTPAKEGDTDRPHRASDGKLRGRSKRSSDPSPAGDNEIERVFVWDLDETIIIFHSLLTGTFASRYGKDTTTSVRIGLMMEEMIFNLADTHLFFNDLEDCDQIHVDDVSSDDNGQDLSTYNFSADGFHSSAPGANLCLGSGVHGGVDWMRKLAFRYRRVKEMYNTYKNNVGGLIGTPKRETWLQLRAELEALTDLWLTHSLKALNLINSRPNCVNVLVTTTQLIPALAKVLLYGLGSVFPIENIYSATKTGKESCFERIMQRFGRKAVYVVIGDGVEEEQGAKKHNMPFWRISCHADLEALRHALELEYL
Target sequence (Q15475 whole entry, looked up): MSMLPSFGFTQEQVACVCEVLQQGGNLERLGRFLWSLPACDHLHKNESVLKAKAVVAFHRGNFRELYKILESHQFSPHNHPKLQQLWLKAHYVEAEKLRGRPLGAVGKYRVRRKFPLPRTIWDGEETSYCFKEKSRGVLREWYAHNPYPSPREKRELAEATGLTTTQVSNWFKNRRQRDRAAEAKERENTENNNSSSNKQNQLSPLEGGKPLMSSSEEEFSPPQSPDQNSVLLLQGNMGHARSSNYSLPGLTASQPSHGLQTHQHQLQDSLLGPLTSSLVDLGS
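Six1/Eya2 binding was read as AlphaScreen signal after compounds were pinned into GST-Six1 plus His-tagged Eya2 (5X stock 250/500 nM) in pH 8.0 Tris/NaCl/TCEP buffer, beads added, then incubated 1 h, 37 C, dark.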
ATXN2 expr inh – reduces ATXN2 reporter expression in HEK-293 cells. HEK-293 ATXN2-luciferase reporter, luminescence, 24 h. Potency, µM (top dose mostly 57 µM), inactives show at the top dose activity change, negative = inhibition, actives largely listed as inhibitors. 360,000 compounds, 0.72% hits; note: potency is the fitted concentration of half-maximal effect; % is set by controls: 0 for no effect and ±100 for the full control effect; nearly all actives have a fitted effect of over 55% in size
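ATXN2-luciferase reporter cells (luciferase flanked by upstream and downstream ATXN2 gene portions) were treated 24 h at 37 °C with compounds at up to 57 uM. SteadyGlo luminescence gave expression; GF-AFC fluorescence gave viability.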
ATXN viability – cell viability loss in ATXN counter-screen. 400,000 compounds, 0.49% hits. Potency, µM (doses to about 56.7 µM), usual class: cytotoxic. S2 cells (HEK-293 line with an ATXN2-luciferase reporter) viability, CellTiter-Fluor protease fluorescence, 24 h; note: potency is the fitted concentration of half-maximal effect; nearly all actives have a fitted effect of over 40% in size
An asterisk follows results filed as active; [ ] = remark or other dose. Unless noted, calls come from the whole dose curve; as a rule, active = well fitted curve in the direction sought with a large enough effect; inconclusive = small, poorly fitted or top-dose-only effect, or another doubt; inactive = no such curve, though single readings can be large; an effect the other way counts as inactive or inconclusive.

How did CC1=C/C(=N\OS(=O)(=O)c2ccccc2)C(C)=CC1=O do in these assays?
HepG2 viability: 11µM*; TGFb SMAD3 inh: 10µM*; CtBP-E1A blk: -1; Six1-Eya2 inh: -3; ATXN2 expr inh: 22µM*; ATXN viability: 20µM*

Results for COc1ccc(CNC(=O)COCc2cc(-c3cccs3)on2)cc1 ?
HepG2 viability: -13%; TGFb SMAD3 inh: inconclusive

How did C=CCN1C=C/C(=C\C=C(C#N)C#N)c2ccccc21 do in these assays?
HepG2 viability: 1%; TGFb SMAD3 inh: -17%; CtBP-E1A blk: -79*; Six1-Eya2 inh: inconclusive; ATXN2 expr inh: -4%[11.3 µM]

How did S=C(NCCc1ccccc1)N1CCN(Cc2ccc(Cl)c(Cl)c2)CC1 do in these assays?
HepG2 viability: -23%; TGFb SMAD3 inh: -3%; CtBP-E1A blk: 3; Six1-Eya2 inh: 0; ATXN2 expr inh: -33%; ATXN viability: inactive

What do the screens show for `CCCCc1cc2c(=O)c(C(=O)OC)c[nH]c2cc1OCc1ccccc1`?
ATXN viability: inactive

Results for CN(Cc1ccccc1)C(=O)CC(c1ccccc1)c1cc(Cl)ccc1O (configuration not stated) ?
HepG2 viability: -100%; TGFb SMAD3 inh: 16µM*; CtBP-E1A blk: 5; Six1-Eya2 inh: -7; ATXN2 expr inh: -36%; ATXN viability: inactive

What do the screens show for `O=C1NC(c2ccccn2)Nc2sc3c(c21)CCC3` (configuration not stated)?
HepG2 viability: -22%; TGFb SMAD3 inh: inconclusive; CtBP-E1A blk: -77*; Six1-Eya2 inh: -80*; ATXN2 expr inh: -21%; ATXN viability: inactive

Results for NS(=O)(=O)c1ccc(CCNC(=O)c2ccc([N+](=O)[O-])s2)cc1 ?
HepG2 viability: 20µM*; TGFb SMAD3 inh: inconclusive; CtBP-E1A blk: 0; Six1-Eya2 inh: 0; ATXN2 expr inh: -34%; ATXN viability: inactive

How did CC(C)N(C(=O)[C@H]1CC(CC(=O)NCCC2=CCCCC2)C(=O)N2CCc3c([nH]c4ccccc34)[C@]12C)C(C)C (some centres not stated) do in these assays?
HepG2 viability: -8%; TGFb SMAD3 inh: inconclusive; CtBP-E1A blk: -1; Six1-Eya2 inh: -2; ATXN2 expr inh: inconclusive; ATXN viability: 40µM*

Results for C[C@H](CO)N1C[C@H](C)[C@H](CN(C)Cc2ccncc2)Oc2ccc(NC(=O)Nc3ccc(C(F)(F)F)cc3)cc2CC1=O ?
HepG2 viability: -59%; TGFb SMAD3 inh: 13µM*; CtBP-E1A blk: -1; Six1-Eya2 inh: -8; ATXN2 expr inh: inconclusive; ATXN viability: 28µM*

Results for COc1ccccc1C1CN(CCNC(=O)c2cscn2)Cc2ccccc2O1 (configuration not stated) ?
ATXN viability: inactive

Results for Cc1ccc(Cn2ccnc2SCC(=O)NCc2ccccc2)cc1 ?
HepG2 viability: -32%; TGFb SMAD3 inh: inconclusive

Results for Cc1ccc(CN2CCC(c3cc(-c4cccs4)n[nH]3)CC2)cc1 ?
HepG2 viability: -26%; TGFb SMAD3 inh: -20%; Six1-Eya2 inh: -4; ATXN2 expr inh: -25%; ATXN viability: inactive

What do the screens show for `NCCCn1c(C(=O)c2cc(Cl)c(N)c(Cl)c2)c2ccc([N+](=O)[O-])cc2[n+]1[O-]`?
HepG2 viability: -45%; TGFb SMAD3 inh: inconclusive; CtBP-E1A blk: -16; Six1-Eya2 inh: -10; ATXN2 expr inh: inconclusive; ATXN viability: 10µM*

How did CCSc1nnc(NC(=O)c2nc(S(=O)(=O)Cc3ccc(F)cc3)ncc2Cl)s1 do in these assays?
HepG2 viability: -46%; TGFb SMAD3 inh: inconclusive; CtBP-E1A blk: 1; Six1-Eya2 inh: 13; ATXN2 expr inh: inconclusive; ATXN viability: inconclusive

How did CC(=O)c1ccc(NC(=O)COC(=O)c2ccccc2N=Nc2ccc(N(C)C)cc2)cc1 do in these assays?
HepG2 viability: -33%; TGFb SMAD3 inh: -19%; CtBP-E1A blk: 0; Six1-Eya2 inh: -68*; ATXN2 expr inh: -16%; ATXN viability: inactive

What do the screens show for `N#Cc1c(N)nc(SCc2ccccc2)c(C#N)c1-c1ccco1`?
HepG2 viability: -8%; TGFb SMAD3 inh: inconclusive; CtBP-E1A blk: 11; Six1-Eya2 inh: -8; ATXN2 expr inh: -13%; ATXN viability: inactive

How did CC(C)C[C@@H](CN1CCC[C@@H]1CN1C(=S)NC[C@@H]1Cc1ccccc1)N1C[C@H](Cc2ccc(O)cc2)N(CC2CCCCC2)C1=S do in these assays?
HepG2 viability: -17%; TGFb SMAD3 inh: inconclusive; CtBP-E1A blk: -8; Six1-Eya2 inh: 0; ATXN2 expr inh: -7%; ATXN viability: inconclusive

What do the screens show for `CN(C)C(=O)c1ccc2c(c1[N+](=O)[O-])C(=O)c1ccccc1C2=O`?
HepG2 viability: -46%; TGFb SMAD3 inh: 10µM*; CtBP-E1A blk: -17; Six1-Eya2 inh: -21; ATXN2 expr inh: 29%; ATXN viability: inactive

How did O=C(O)c1cc(O)c2c(c1)[C@H]([C@H]1c3cc(C(=O)O)cc(O)c3C(=O)c3c(O[C@@H]4O[C@H](CO)[C@@H](O)[C@H](O)[C@H]4O)cccc31)c1cccc(OC3O[C@H](CO)[C@@H](O)[C@H](O)[C@H]3O)c1C2=O (some centres not stated) do in these assays?
HepG2 viability: -34%; TGFb SMAD3 inh: inconclusive; CtBP-E1A blk: inconclusive; Six1-Eya2 inh: -74*; ATXN2 expr inh: -26%; ATXN viability: inconclusive

How did CCOc1ccc(/C=C/c2ccc3ccccc3[n+]2C)cc1OCC do in these assays?
HepG2 viability: -4%; TGFb SMAD3 inh: 0%

What do the screens show for `COc1cccc(CC2(CO)CCCN(Cc3cc4ccccc4[nH]3)C2)c1` (configuration not stated)?
HepG2 viability: -10%; TGFb SMAD3 inh: 11µM*; CtBP-E1A blk: -4; Six1-Eya2 inh: -11; ATXN2 expr inh: -19%; ATXN viability: inactive

What do the screens show for `Cc1nc(NC(=O)c2ccco2)sc1C(=O)O`?
HepG2 viability: 5µM*; TGFb SMAD3 inh: 1%; CtBP-E1A blk: 3; Six1-Eya2 inh: 4; ATXN2 expr inh: -9%; ATXN viability: inactive

Results for CC(C)=CCC/C(C)=C/CNC(=O)C[C@H]1C[C@H](C(=O)N2CCOCC2)[C@@]2(C)c3[nH]c4cc(-c5ccco5)ccc4c3CCN2C1=O ?
HepG2 viability: -77%; TGFb SMAD3 inh: 13µM*; CtBP-E1A blk: -21; Six1-Eya2 inh: -22; ATXN2 expr inh: inconclusive

How did O=P(O)(O)C(O)(Cc1cnc2ccccn12)P(=O)(O)O do in these assays?
ATXN viability: inactive

Results for O=C(Nc1ccc(F)cc1)c1nc[nH]c1C(=O)O ?
HepG2 viability: 2%; TGFb SMAD3 inh: 9%; Six1-Eya2 inh: -77*; ATXN viability: inactive

What do the screens show for `CCc1cccc(NC(=O)Cn2c(=O)n(-c3ccccc3C)c(=O)c3c2c2cc(C)ccc2n3C)c1`?
HepG2 viability: -5%; TGFb SMAD3 inh: -5%; ATXN2 expr inh: 1%; ATXN viability: inactive

How did COc1ccc(-c2c(N)cnc(C(=O)O)c2C)c(OCc2ccccc2)c1OC do in these assays?
HepG2 viability: -11%; TGFb SMAD3 inh: 1%; CtBP-E1A blk: -8; Six1-Eya2 inh: -82*; ATXN viability: inactive
